Screens: PubChem BioAssay, several laboratories
ANO1 activ: activates or potentiates the mouse TMEM16A chloride channel; Q8BHY3; HEK293 TMEM16A/YFP-H148Q/I152L, iodide quench fluorescence; hits give low values; B-score at 10 µM; 340,000 compounds, 0.3% hits; AID 623877;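 active = fluorescence-ratio B-score plate-corrected deviation score at least 3 library SD below zero, with starting fluorescence score within 5 deviations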;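 also: channel opened by trigger with iodide after compound preincubation; score built on the fluorescence ratio of max minus min over baseline; more negative score means more quench and so TMEM16A activation or potentiation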
CHT block: inhibits the human high affinity choline transporter | Q9GZV3 | CHT-expressing cells, membrane potential dye, choline response; hits give low values | B-score at 10 µM | 310,000 compounds, 0.86% hits;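 active = B-score over 3 SD under the library average, and starting fluorescence ratio not unusually high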;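 also: choline stimulus applied at its EC90 after an EC20 pre-addition; B-score computed on integrated fluorescence ratio after choline addition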
HDAC3 inhib: inhibitors of human histone deacetylase 3 | O15379 | recombinant HDAC3, fluorogenic peptide/trypsin coupled, fluorescence | inhibition, % at 8.3 µM | 320,000 compounds, 0.15% hits; in the data active = inhibition above about 26%, passing the limit was not always enough
Target sequence (O15379 whole entry, looked up): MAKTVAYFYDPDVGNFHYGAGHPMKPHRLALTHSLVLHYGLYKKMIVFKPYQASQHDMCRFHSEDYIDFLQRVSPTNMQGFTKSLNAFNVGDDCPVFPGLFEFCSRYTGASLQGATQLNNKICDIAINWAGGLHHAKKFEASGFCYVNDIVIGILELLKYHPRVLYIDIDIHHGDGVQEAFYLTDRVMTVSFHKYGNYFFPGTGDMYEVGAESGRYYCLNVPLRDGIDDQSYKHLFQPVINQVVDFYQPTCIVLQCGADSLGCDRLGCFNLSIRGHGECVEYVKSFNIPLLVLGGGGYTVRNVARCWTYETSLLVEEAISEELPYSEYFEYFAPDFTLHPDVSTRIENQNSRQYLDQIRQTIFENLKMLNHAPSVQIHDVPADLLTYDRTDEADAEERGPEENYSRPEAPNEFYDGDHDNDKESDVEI
TMEM16A inh: inhibitors of mouse TMEM16A calcium-activated chloride channel. Q8BHY3. HEK293 TMEM16A/YFP iodide influx fluorescence, ionomycin. normalized B-score (activity score, 25-100; higher = stronger inhibition) at 10 µM. 310,000 compounds, 1.2% hits. AID 588511;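 active = ratio plate-corrected score three or more library SD toward inhibition, starting fluorescence score within five deviations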;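 also: score derived from kinetic fluorescence span divided by baseline fluorescence per well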
PHOSPHO1 block: blocks human PHOSPHO1 phosphatase activity; recombinant PHOSPHO1, absorbance phosphatase assay; inhibition, % at 13.3 µM; 290,000 compounds, 1.1% hits; in the data active = inhibition above about 60%
CHT allo act: allosterically activates the human high affinity choline transporter; Q9GZV3; 310,000 compounds, 0.49% hits; B-score at 10 µM; AID 488977; CHT-expressing cells, membrane potential dye, choline EC20; hits give high values; LV-AA mutant CHT in HEK293 cells;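 active = initial fluorescence not abnormally high and integrated response B-score, plate-corrected, over 3 SD above library mean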
CHT activ conf: human CHT activation, confirmatory screen; shares compounds with CHT allo act; CHT-expressing cells, membrane potential dye fluorescence (FDSS); % of choline EC20–EC90 response window; HEK293 expressing CHT LV-AA mutant; choline added at its EC20; activation, % at 10 µM; 2,500 compounds, 91% hits; AID 504833;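 active = primary screen active, with duplicate mean activation above negative control mean plus 3 SD, cut at about 11% in these data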
HEK293 MP dye: CHT activator counter-screen hit in parental HEK293 cells. shares compounds with CHT allo act. membrane potential dye fluorescence (FDSS); measured after EC20 choline addition. ratio readout change at 10 µM, hits read low. 2,500 compounds, 62% hits. AID 623908;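 active = duplicate-averaged ratio beyond 3 SD from buffer wells, up or down, though filed actives are nearly all decreases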
Hits are given with their value; i = inactive; ? = inconclusive; nt = no result given. Only some compounds are listed: those with a hit (about 3.2% of all), similar ones and a draw of the others.

SMILES	ANO1 activ	CHT block	HDAC3 inhib	TMEM16A inh	PHOSPHO1 block	CHT allo act	CHT activ conf	HEK293 MP dye
CCOC(=O)C1CCN(C(=O)c2ccc(OCC(=O)Nc3cccc(C(F)(F)F)c3)cc2)CC1	i	i	i	i	i	i	nt	nt
Cc1ccc(C(=O)c2cc([N+](=O)[O-])ccc2N2CCN(C)CC2)cc1	i	i	i	i	i	12.3	38.1	i
CCOC(=O)c1cn2nc(N3CCCC3)ccc2n1	i	i	i	i	i	i	35	-38
COc1ccc(C(=O)Nc2nc(C)cc(C)n2)cc1[N+](=O)[O-]	i	i	i	i	i	i	19	-39
COc1cc(C=O)c(-c2c(C=O)cc(OC)c3c2OCO3)c2c1OCO2	i	i	i	i	i	i	nt	nt
CCN(CC)CCNc1cc(C)nc2c1C(=O)C(=O)C=C2N1CCCCC1	i	i	i	i	i	7.33	64.5	-66.1
Cc1cc(C)c2c(n1)nn1c(NCCCN3CCOCC3)cc(C)nc21	i	nt	nt	nt	nt	nt	nt	nt
COc1cc(OC)c(OC)cc1/C=N/NC(=O)C[n+]1ccccc1	i	i	i	i	i	i	51	-42
Cc1nc2c(C)cccc2c2c1COC2	i	i	i	i	i	i	55.3	-59.5
CC1CCCN(C(=O)CSCC(=O)Nc2nc(-c3cccs3)cs2)C1 (centres undefined)	i	i	nt	i	i	i	nt	nt
O=C(O)c1cc(C(=O)O)cc(N2C(=O)CSC2=S)c1	i	i	i	i	i	i	nt	nt
CCOC(=O)c1c[nH]c2c(C)cc(C)cc2c1=O	i	i	i	i	i	8.1	63	-37
NC(=O)c1ccccc1NC(=S)NC(=O)CCc1ccccc1	i	i	i	i	i	i	i	i
CC(C)(C)OC(=O)[C@H]1[C@H](c2ccc([N+](=O)[O-])cc2)C2(C(=O)c3ccccc3C2=O)C2c3ccccc3C=NN21 (some centres undefined)	i	i	i	i	i	i	36.8	i
CN(Cc1cccc(F)c1)C(=O)c1cc(=O)[nH]c2ccccc12	i	i	i	i	i	i	nt	nt
O=C(COC(=O)c1ccc2c(=O)n3c(nc2c1)CCC3)NC1CCS(=O)(=O)C1 (centres undefined)	i	i	i	i	i	i	39.5	-48.2
CCC1=NNC(=O)C(CC(=O)Nc2ccccc2)c2cc(OC)c(OC)cc21 (centres undefined)	i	i	i	i	i	i	nt	nt
Cn1c(=O)c(=O)n(C)c2cc(N3CCOCC3)c(NS(=O)(=O)c3ccc(F)c(Cl)c3)cc21	i	i	i	i	i	6.56	48.5	-51.4
Cn1c(SCc2nc(-c3ccccc3)no2)nnc1-c1ccco1	nt	i	i	i	i	i	nt	nt
Cc1ccc(NC(=O)Cc2c[nH]c3ccccc23)cc1S(=O)(=O)N1CCCCCC1	i	i	i	i	i	i	nt	nt
Cc1ccc(S(=O)(=O)Nc2nncs2)cc1	i	i	i	i	i	9.46	i	i
Cc1cc(N2CCN(C3CCCCC3)CC2)n2nc(C)nc2n1	i	i	i	i	i	8.94	56.0	-56.3
Cc1cc(Br)c(NC(=O)CN(C)CCOc2ccccc2)c(Br)c1	i	i	i	i	i	i	nt	nt
CN(C)CCCN(C(=O)CCc1ccccc1)c1nc2ccc(Cl)cc2s1	i	i	i	i	i	i	nt	nt
Cc1ccc(NC(=O)Cc2c(Cl)cccc2Cl)cc1S(=O)(=O)N(C)C	i	i	i	i	i	i	nt	nt
SMILES	ANO1 activ	CHT block	HDAC3 inhib	TMEM16A inh	PHOSPHO1 block	CHT allo act	CHT activ conf	HEK293 MP dye
Cc1cc(=O)n(C)c(=O)n1CCCCCCN1CCCC1	i	i	nt	i	i	i	44	-34
CCC1(CC)C(=O)NC(=O)NC1=Nc1cccc(OC)c1	i	i	i	i	i	i	nt	nt
CCOCCCNC(=O)CN1C(=O)c2ccccc2Sc2ncccc21	i	i	i	i	i	i	nt	nt
Cc1nn(-c2ccccc2)c(C)c1C(=O)OCC(=O)N(C)c1c(N)n(Cc2ccccc2)c(=O)[nH]c1=O	i	i	i	i	nt	i	nt	nt
CCOC(=O)N1CCC(n2c(SCC(=O)NCCc3ccc(S(N)(=O)=O)cc3)nc3ccccc3c2=O)CC1	i	i	i	i	i	15	35	-21
COc1cc(/C=C2\SC(N)=NC2=O)ccc1OCC(=O)Nc1ccccc1C	i	nt	i	nt	nt	nt	nt	nt
CCn1c(N2CCN(S(=O)(=O)c3ccc(F)cc3)CC2)nc2ccccc21	i	i	i	i	i	i	nt	nt
CN1/C(=C\C(=O)COC(=O)CNC(=O)c2ccccc2F)C(C)(C)c2ccccc21	i	i	i	i	i	i	nt	nt
Cc1sc2nc3ccc(N4CCCC4)nn3c(=O)c2c1C	i	i	i	i	i	i	38.1	-37.6
Cc1ccsc1/C=N/Nc1nc(=O)[nH]nc1C	i	i	i	i	i	i	nt	nt
CCN(CC)CCNc1ccc(CO)c2sc3ccccc3c(=O)c12	i	i	i	i	i	6.4	44	-49
COc1ccc(C(=O)N2CCc3cc(OC)c(OC)cc3C2c2ccc(OC)c(OC)c2)cc1OC (centres undefined)	i	i	i	i	i	i	nt	nt
COc1ccc(-n2c(C)c(C)c3c(NCCN(C)C)ncnc32)cc1	i	i	i	i	i	7	45	-33
CC(C)c1ccc(COc2ccc(C(=O)N3CCOCC3)cc2)cc1	i	i	i	i	i	i	nt	nt
O=C(COC(=O)c1cc[n+]([O-])cc1)Nc1ccc(Cl)cc1[N+](=O)[O-]	i	i	i	i	i	i	19.9	-44.4
CN1C2=NCCN2C(=O)c2ccccc21	i	i	i	i	i	9.4	29	-52
Cc1cc(=O)n2nc(N3CCCC3C(=O)Nc3cccc(Cl)c3C)sc2n1 (centres undefined)	i	i	i	i	i	i	nt	nt
COC(=O)Nc1ccc(C)c(NC(=O)OC)c1	i	i	?	i	i	i	nt	nt
COc1ccc(N(CC(=O)N2CCCCCC2)S(=O)(=O)c2ccc(OC)c(OC)c2)cc1	i	i	i	i	i	i	nt	nt
COC(=O)c1ccc(CSc2ccc3nnc(-c4ccccn4)n3n2)o1	i	i	i	i	i	i	35.0	-35.6
CCCC(c1nnnn1CC1CCCO1)N1CCN(c2nc3ccccc3s2)CC1 (centres undefined)	i	i	i	i	i	i	nt	nt
O=C(CSc1nnc(Cc2ccc(Cl)cc2)o1)Nc1ccccc1	i	i	i	i	i	i	nt	nt
